# HADH2 inhib – qHTS Assay for Inhibitors of HADH2 (Hydroxyacyl-Coenzyme A Dehydrogenase, Type II) | 3-hydroxyacyl-CoA dehydrogenase type-2 (Homo sapiens), Q99714 | recombinant HADH2, NADH fluorescence, beta-hydroxybutyryl-CoA | Potency, µM (highest dose often 57.1 µM), for the others: top-dose activity change, negative = inhibition, usual class: inhibitors | 73,000 compounds, 3.4% hits | AID 886, 2007; also: potency is read from the fitted curve at half-maximal effect; % is scaled to controls: 0 for no effect and ±100 for the full control effect; nearly all actives have a fitted effect of over 60% in size
# Target sequence (Q99714 whole entry, looked up, one chain of several): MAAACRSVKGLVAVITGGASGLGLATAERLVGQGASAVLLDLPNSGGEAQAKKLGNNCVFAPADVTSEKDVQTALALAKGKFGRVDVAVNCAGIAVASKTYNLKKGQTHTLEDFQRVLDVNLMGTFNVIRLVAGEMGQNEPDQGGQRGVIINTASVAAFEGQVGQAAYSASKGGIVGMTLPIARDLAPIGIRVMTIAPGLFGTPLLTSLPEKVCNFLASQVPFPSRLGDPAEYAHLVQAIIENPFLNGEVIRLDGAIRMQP
#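 Activity measured as NADH fluorescence gain (360/450 nm), taken as the change between first and last reads of a 4-min kinetic run. Conditions: pH 9.0 Tris buffer, 20 nM E. coli-expressed His-tagged enzyme, 1 mM NAD+, 90 uM beta-hydroxybutyryl-CoA; 15-min compound preincubation.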
# HSD17B inhib – qHTS Assay for Inhibitors of HSD17B4, hydroxysteroid (17-beta) dehydrogenase 4; 3-hydroxyacyl-CoA dehydrogenase type-2 (Homo sapiens), Q99714; recombinant HSD17B10, NADH fluorescence kinetic; Potency, µM (titrated, usually from 57.1 µM), without a hit: top-dose activity change, negative = inhibition, actives largely listed as inhibitors; 75,000 compounds, 7.6% hits;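 also: the protocol describes HADH2 (HSD17B10) and not the HSD17B4 of the title; potency is read from the fitted curve at half-maximal effect; % is scaled to controls: 0 for no effect and ±100 for the full control effect; nearly all actives have a fitted effect of over 70% in size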
#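 Enzyme plus compound, 15 min room temperature; substrate mix added (NAD+ 1 mM, beta-hydroxybutyryl-CoA 90 uM final); plates read kinetically for NADH fluorescence. HADH2 was His-tagged, E. coli-derived, 20 nM.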
# A350 autofl – qHTS Assay for Spectroscopic Profiling in A350 Spectral Region. Compound autofluorescence, 340/450 nm, Alexa 350 dye-equivalents; active compounds read high. AID 590, 2007. 59,000 compounds, 11% hits. max dye-equivalent concentration, M; in the data active = max dye-equivalent concentration above about 10 nM; inconclusive = mostly about 1.1 nM to 9.6 nM
# CRE Fsk mod – Cell signaling CRE-BLA (Fsk stim); CHO CRE-bla reporter (cAMP response element driving beta-lactamase), forskolin EC10, beta-lactamase ratio; Potency, µM (titrated, usually from 38.2 µM), inactives show at the highest dose activity change, negative = inhibition, actives largely listed as activators; 71,000 compounds, 2.5% hits; active = well fitted activation curve with a large enough effect in the signal ratio, with a control signal flat, not every such curve was filed as active; inconclusive = small, poorly fitted or top-dose-only effect, or effect the other way, or a change in a side signal; the % refers to the signal ratio; also: potency is read from the fitted curve at half-maximal effect; % of control where 0% means no effect
#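 Reporter-gene assay: CHO cells with beta-lactamase behind cAMP responsive elements, co-treated with compound and EC10 NKH 477 for 3 hours at 37 degrees Celsius. Activity came from the 460/530 nm CCF4 emission ratio.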
# 4-MU autofl – qHTS Assay for Spectroscopic Profiling in 4-MU Spectral Region. AID 589, 2007. 59,000 compounds, 11% hits. max dye-equivalent concentration, M. compound autofluorescence, 340/450 nm, 4-MU equivalents; active compounds read high; in the data active = max dye-equivalent concentration above about 10 nM; inconclusive = mostly about 1.1 nM to 9.6 nM
#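 Intrinsic fluorescence at 340/450 nm (ex/em) was read after 15 min at room temperature in pH 8.0, 100 mM Tris. Each compound concentration expressed as 4-MU-equivalent concentration from a six-point 4-MU standard series on each plate.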
# AID923 – qHTS Assay for Allosteric/Competitive Inhibitors of Caspase-1: Spectroscopic Profiling in AFC Spectral Region | compound fluorescence, AFC spectral region (405/520 nm) | Potency, µM (highest dose often 57.5 µM), without a hit: at the highest dose fluorescence increase, hits mostly activators | 75,000 compounds, 1.1% hits | AID 923, 2007; also: potency is read from the fitted curve at half-maximal effect; 0% is about no effect
#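 Titrations up to 57 uM read every 20 sec for 3 min (405/520 nm) with 50 nM caspase 1 and 5 uM Ac-WEHD-AFC, pH 7.5 HEPES buffer. Fluorescence-vs-time intercept gave baseline, scaled against on-plate AFC standard.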
# * marks the source's active call; other numbers are inactive results; i = inactive; ? = inconclusive; · = no result shown; [ ] = remark or other dose. In the library only some 14% were active in any assay of this set; here they are far more common. Unless noted, calls follow the shape of the dose curve; as a rule, active = well fitted curve in the direction sought with a large enough effect; inconclusive = small, poorly fitted or top-dose-only effect, or another doubt; inactive = no such curve, though single readings can be large; an effect the other way counts as inactive or inconclusive.
SMILES,HADH2 inhib,HSD17B inhib,A350 autofl,CRE Fsk mod,4-MU autofl,AID923
Cc1ccc2nnc(Cl)n2n1,-25.7%,-2.5%,i,?,i,0.1%
COc1ccc(S(=O)(=O)N2CCc3ccccc32)cc1C(=O)OCc1nnc(-c2ccccc2)o1,8.1%,-6.1%,i,?,i,-1.2%
O=C1CC(SCCO)C(=O)N1c1ccc(Oc2ccccc2)cc1 (stereo not drawn),-21.5%,-5.7%,i,2.6%,i,-1.8%
CC(C)(C)c1cc(-c2ccco2)c(C#N)c(SCC#N)n1,·,·,2.17e-08M*,·,1.77e-08M*,·
O=C(CN1CCCC1)N1CCCc2c1c(=O)oc1ccc(OCc3ccccc3)cc21,-19.6%,25.1µM*,8.33e-08M*,-3.0%,9.05e-08M*,1.5%
CCOC(=O)N1CCN(c2ccc(C(=O)CC)cc2F)CC1,-9.8%,3.5%,·,0.1%,·,4.3%
O=C(c1cccc(F)c1)N1CCC[C@@]2(CCN(c3ncccn3)C2)C1,0.1%,?,i,0.6%,i,3.1%
O=C(COc1ccc2ccc(=O)oc2c1)Nc1ccc2c(c1)OCCO2,8.4%,31.6µM*,1.83e-07M*,-0.8%,1.79e-07M*,0.3%
COc1ccccc1N1CCN(C(=O)CSc2ncccc2-c2nc3ccccc3[nH]2)CC1,0.0%,31.6µM*,1.14e-07M*,-4.4%,1.29e-07M*,7.1%
CCN1CCCC1CN(Cc1cc2c(C)cc(C)cc2[nH]c1=O)C(=O)NC1CCCCC1 (stereo not drawn),6.6%,?,1.15e-08M*,-11.7%,?,2.1%
CCNC(=O)c1ccc2c(c1)S(=O)(=O)c1ccccc1C2=O,10.7%,4.5%,i,7.94µM*,i,1.2%
Cc1ccc(S(=O)(=O)Nc2ccccc2C(=O)O)c(C)c1,?,?,·,·,·,-2.2%
CC1CCN(CCCNC(=O)c2cc3c(=O)n(C)c4ccccc4c3n2C)CC1,0.7%,31.6µM*,·,10.5%,·,0.7%
COc1ccc(N2CCN(C(=O)CSc3ncccc3-c3nc4ccccc4[nH]3)CC2)cc1,-14.0%,31.6µM*,2.65e-08M*,-3.2%,2.48e-08M*,3.1%
CC(C)n1c(=S)[nH]c2c1c(=O)[nH]c(=O)n2C,0.631µM*,-16.7%,?,?,?,0.6%
OCCn1c(CSc2nnc(-c3ccco3)n2-c2ccccc2)nc2ccc(Cl)cc21,3.7%,31.6µM*,i,0.2µM*,i,-0.4%
CC1(C)Cc2c(c(-c3ccco3)nc3n[nH]c(N)c23)CO1,-6.5%,?,i,15.8µM*,i,3.5%
N#CC1=C(N)N(c2ccc(Br)cc2)C2=C(C(=O)CCC2)C1c1cccnc1 (stereo not drawn),-5.5%,-7.7%,?,-11.7%,?,0.9%
CO[C@H]1COC(=O)[C@@H](CCSC)NC(=O)C/C=C\[C@@H](C)[C@H](OC)COC(=O)[C@@H](OCc2ccccc2)/C=C\[C@@H]1C,3.2%[11.4 µM],6.3%[11.4 µM],·,·,·,0.4%[11.5 µM]
CCCCNc1c(C(=O)OCC)c(=O)[nH]c2ccccc12,0.2%,5.7%,i,3.2%,i,-0.3%
COC(=O)CN(c1cc(OC)ccc1OC)S(=O)(=O)c1ccc(OC)c(OC)c1,·,·,2.78e-08M*,·,2.41e-08M*,·
Cc1cc(Nc2cccc(C)c2C)n2nc(C)nc2n1,-1.4%,2.3%,·,?,·,-1.3%
COc1ccc2[nH]c(=O)c(CN(C(=O)C3CCCO3)c3ccc(C)cc3)cc2c1 (stereo not drawn),?,?,4.46e-07M*,3.4%,3.36e-07M*,0.8%
CCCCSC1=C(C#N)C(c2ccccc2C)C(C(=O)OCC)C(=O)N1 (stereo not drawn),-0.6%,-5.8%,i,-0.1%,i,-0.7%
